PubChem BioAssay (NCATS)
Results filed as inconclusive are left out. Calls of active or inactive are those of the source. The call rests on the fitted dose curve; in most records, active means well fitted curve in the direction sought with a large enough effect; inconclusive means small, poorly fitted or top-dose-only effect, or another doubt; inactive means no such curve, though single readings can be large; an effect the other way counts as inactive or inconclusive.

Experiments:
[1] = target: Cellular tumor antigen p53 (Homo sapiens) (UniProt P04637); assay: Primary qHTS for small molecule compounds that upregulate eGFP-tagged delta133p53alpha (in N-terminal) cells. (AID 2060322); conditions: NCI-H358 eGFP-delta133p53alpha fluorescence, 24 h; activation: active compounds read high;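 further: cells pre-induced with doxycycline then dosed without doxycycline; series mostly up to about 56 µM; 0% = DMSO vehicle and 100% = reference activator; nearly all actives have a fitted effect of over 75% in size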
Summary of the method: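 NCI-H358 cells pre-induced 24 h with 10 ng/ml doxycycline for eGFP-delta133p53alpha, plated dox-free and exposed 24 h at 37C to titrated compounds. Fixed, Hoechst-stained; gated GFP peak intensity by laser scanning cytometry, normalized to DMSO (0%) and 57.5 uM 5-azacytidine (100%).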

[2] = target: Aldehyde dehydrogenase, mitochondrial (Homo sapiens) (UniProt P05091); assay: qHTS for Inhibitors of the Aldehyde Dehydrogenase Family (ALDH2) Primary screen (AID 2061308);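 further: plate controls were vehicle for no effect and reference inhibitor for full effect; nearly all actives have a fitted effect of over 55% in size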
[3] = target: Retinaldehyde dehydrogenase 3 (Homo sapiens) (UniProt P47895); assay: qHTS for Inhibitors of the Aldehyde Dehydrogenase Family (ALDH1A3) Primary screen (AID 2061315);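 further: plate controls were DMSO vehicle for no effect and reference inhibitor for full effect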

Chain of Cellular tumor antigen p53 (Homo sapiens) (P04637 whole entry, looked up): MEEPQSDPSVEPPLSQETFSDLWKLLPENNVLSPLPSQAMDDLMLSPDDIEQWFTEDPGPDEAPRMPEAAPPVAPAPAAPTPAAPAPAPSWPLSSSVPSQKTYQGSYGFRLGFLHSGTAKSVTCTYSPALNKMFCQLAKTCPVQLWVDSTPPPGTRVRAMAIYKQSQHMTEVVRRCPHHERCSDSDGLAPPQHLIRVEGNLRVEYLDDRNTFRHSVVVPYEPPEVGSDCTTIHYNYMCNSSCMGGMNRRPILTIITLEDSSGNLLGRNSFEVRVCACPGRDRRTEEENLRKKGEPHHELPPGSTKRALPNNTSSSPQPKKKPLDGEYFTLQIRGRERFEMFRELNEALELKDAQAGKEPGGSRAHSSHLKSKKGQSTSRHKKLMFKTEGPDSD

CC(=O)O[C@@H]1[C@H]2[C@@H](OC(=O)c3ccccc3)[C@@H](C)C[C@]2(O)[C@H](OC(C)=O)[C@@]2(C)[C@@H]3CC(C)(C)C(=O)[C@]3(OC(C)=O)C[C@@]12C
inactive: activation [1] -15.2% | Potency [2] | Potency [3]

N#Cc1c[nH]c2c(C(=O)N3CCN(CCc4ccc(F)cc4)CC3)cccc12
inactive: activation [1] -18.8% | Potency [2] | Potency [3]

C/C1=C\[C@@H](C)C[C@@H](C)[C@@H](Cc2cnco2)OC(=O)/C(C)=C/[C@@H](C)C[C@@H](C)[C@@H](Cc2cnco2)OC1=O
inactive: activation [1] 0% | Potency [2] | Potency [3]

Cc1ccc(C)c(NC(=O)CNS(=O)(=O)c2ccc3[nH]c(=O)oc3c2)c1
inactive: activation [1] 17% | Potency [2] | Potency [3]

CC12CC(c3ccoc3)OC(=O)C1CCC1(C)C2CCC(O)C1(C)O (stereo not given)
inactive: activation [1] 23.7% | Potency [2] | Potency [3]

CC1(C)CC2C(O)c3cocc3CC(C)(O)C2C1 (stereo not given)
inactive: activation [1] -8.04% | Potency [2] | Potency [3]

C[C@@H]1CC[C@]2(C(=O)O)CC[C@]3(C)C(=CCC4[C@@]5(C)CC[C@H](O)[C@](C)(C(=O)O)C5CC[C@]43C)C2[C@]1(C)O (stereo not given in full)
inactive: activation [1] 8.4% | Potency [2] | Potency [3]

CC(=O)NCCCCn1c2c(c3ccccc31)C(=O)NCC2
inactive: activation [1] -13.4% | Potency [2] | Potency [3]

COc1cc(C)c(C(=O)O[C@@H]2[C@H](O)[C@@H](CO)O[C@H]2n2ccc(=O)[nH]c2=O)c(OC)c1
inactive: activation [1] -5.34% | Potency [2] | Potency [3]

CC1(C(=O)O)CCCC2(C)C1CCC13CC(CCC21)C1(CO)OC31 (stereo not given)
inactive: activation [1] -9.16% | Potency [2] | Potency [3]
